Compound activity as filed in PubChem BioAssay.
MITF primary = MITF inhibitors, primary screen, biochemical, AlphaScreen, human; Microphthalmia-associated transcription factor (Homo sapiens), O75030; AlphaScreen MITF homodimerization, bead proximity signal; inhibition, % at 2.6 µM; 650,000 tested, 0.91% active; AID 1259374, 2018; in the data active = inhibition above about 50%
Target sequence (O75030 whole entry, looked up): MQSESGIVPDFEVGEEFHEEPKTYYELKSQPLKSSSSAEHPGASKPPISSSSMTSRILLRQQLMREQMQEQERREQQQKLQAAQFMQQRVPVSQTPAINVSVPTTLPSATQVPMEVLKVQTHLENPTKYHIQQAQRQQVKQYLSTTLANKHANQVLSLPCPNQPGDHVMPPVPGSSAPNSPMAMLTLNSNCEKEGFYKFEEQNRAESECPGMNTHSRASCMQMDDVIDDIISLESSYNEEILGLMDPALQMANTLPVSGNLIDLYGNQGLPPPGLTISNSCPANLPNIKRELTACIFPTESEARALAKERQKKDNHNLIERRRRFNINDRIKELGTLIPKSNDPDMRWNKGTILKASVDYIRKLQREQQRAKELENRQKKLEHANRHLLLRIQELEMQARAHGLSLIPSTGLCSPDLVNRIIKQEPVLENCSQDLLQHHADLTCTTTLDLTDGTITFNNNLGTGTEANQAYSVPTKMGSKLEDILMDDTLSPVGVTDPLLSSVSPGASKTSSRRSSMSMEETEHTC
GPR151 activ = activators of human GPR151, primary screen, cell-based, PathHunter beta-arrestin, luminescence; PathHunter beta-arrestin GPR151 cells; activation, % at 11.2 µM; 650,000 tested, 1% active; AID 1508602, 2020; in the data active = activation above about 4.9%
FBW7 activator = FBW7 E3 ligase activators, primary screen, biochemical, AlphaScreen, human. normalized activity (activation), % at 26.1 µM. AlphaScreen FBW7–phospho-cyclin E peptide binding, activator screen. AID 1259310, 2017. 650,000 tested, 0.13% active. F-box/WD repeat-containing protein 7 (Homo sapiens), Q969H0; in the data active = normalized activity above about 1.9%;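 note: purified mutant Fbw7 with reduced substrate affinity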
TEAD-YAP block = TEAD-YAP interaction inhibition, primary screen, TEAD-YAP interaction inhibitor project, luminescence, HEK-TIYL cells | 640,000 tested, 1.4% active | inhibition, % at 9.12 µM | AID 1259422, 2018 | TEAD-Gal4/YAP UAS-luciferase luminescence; in the data active = inhibition above about 32%
Hits are given with their value; - = inactive; . = not tested or not shown. Hits are enriched below; roughly 3.5% of the tested compounds scored in any of these assays.

SMILES	MITF primary	GPR151 activ	FBW7 activator	TEAD-YAP block
NC(=O)c1ccccc1Nc1cc(NC(=O)Cc2ccc(F)c(F)c2)ncc1Cl	-	-	-	83
CSc1ccc(-c2cc(=O)c3cc(O)ccc3o2)cc1	-	-	-	44
CCOc1cc(C=C2C(=O)NC(=O)NC2=O)cc(Br)c1O	-	-	-	-
COc1ccc(C2CC(=O)c3c([nH]c(C(=O)OCCSC)c3C)C2)cc1OC (configuration not stated)	-	-	-	44
CCC(=O)NC(c1ccc(OC)c(OC)c1)c1ccc2cccnc2c1O (configuration not stated)	59	-	-	87
CCOc1ccc(N/C=C/C(=O)c2ccccc2)c([N+](=O)[O-])c1	-	-	-	60
CCOc1ccccc1N1C(=O)NC2CC1(C)Oc1ccc(Br)cc12 (configuration not stated)	-	-	3.3	-
O=C(CSc1nnc(-c2ccco2)c(-c2ccco2)n1)Nc1nccs1	-	-	-	-
Cc1ccc(C(=O)Nc2cc3ccccc3oc2=O)cc1C	-	-	-	62
CCc1ccc(C(=O)On2c(-c3ccc(C(C)(C)C)cc3)nc3ccccc3c2=O)cc1	-	-	-	39.1
C=CC[C@@H]1CC=C[C@@H](C)N1C(=O)c1ccc(-n2cc(NC(=O)C3CCOCC3)cn2)cc1	-	-	-	-
O=C(O)CCCN1C(=O)/C(=C/c2c(F)cccc2Cl)SC1=S	-	-	-	59.8
COc1ccccc1CNc1ncnc2sc(C)c(C)c12	-	-	-	-
COc1ccc(OC)c(NC2=CC(=O)CC(c3ccccc3)C2)c1 (configuration not stated)	-	-	-	55
C/C(=N\NC(=O)c1cc(-c2c(C)nn(-c3ccccc3)c2C)n[nH]1)c1ccccc1O	-	-	-	43.8
Cc1nn(C)c(C)c1-c1nc(Nc2ccccc2)c2ncn(-c3ccsc3)c2n1	-	-	-	-
CC(C)(C)c1ccc(C(=O)On2c(-c3ccc(C(C)(C)C)cc3)nc3ccccc3c2=O)cc1	-	-	-	37.9
O=C(NC(=S)Nc1ncccn1)c1cc2ccccc2oc1=O	-	-	-	-
CCOC(=O)C1=C(C)N=c2s/c(=C\c3cc(Br)ccc3OC(C)=O)c(=O)n2C1c1ccc(OC(C)=O)cc1 (configuration not stated)	-	-	-	-
CCN(CC)CCCNS(=O)(=O)c1ccc(C)cc1	-	-	-	-
Cc1cc(F)ccc1NC(=O)CSc1ccsc1[N+](=O)[O-]	-	-	-	-
N#Cc1ccc2c(c1)Cc1ccccc1-2	-	-	-	-
O=c1[nH]cc(N=Cc2ccc(O)cc2)c(=O)[nH]1	-	-	-	-
Oc1ccc(-c2cnc3ccccc3n2)cc1	-	-	-	52.3
CCOc1ccc(C(=O)Oc2ccc(-c3nc4ccc(C)cc4s3)cc2)cc1Br	-	-	-	37
SMILES	MITF primary	GPR151 activ	FBW7 activator	TEAD-YAP block
CNC(=O)/C(C#N)=C/c1cc(C)n(-c2ccc(F)cc2)c1C	-	-	-	71
CCC(C)NCCOc1ccc(OC)cc1 (configuration not stated)	-	-	-	-
CC(=O)c1ccc(OCC(=O)NC(C)c2cnn(-c3ccccc3C)c2C)cc1 (configuration not stated)	-	-	-	34
C=CCc1cccc(/C=N/NC(=O)c2ccccc2O)c1O	-	-	-	42.5
Cc1nnc(SCC(=O)NCc2ccco2)c2c1cnn2-c1ccccc1	-	-	-	-
Cc1ccccc1OCc1nc(-c2ccc(OCC(N)=O)cc2)no1	-	-	-	-
CC(=O)NC(c1ccc(Cl)cc1)c1ccc2cccnc2c1O (configuration not stated)	-	-	-	89.8
CC(C)NC(=O)c1nn2c(c1Br)NC(c1cccs1)CC2C(F)(F)F (configuration not stated)	-	-	-	-
O=C(O)CCc1nn2c3ccccc3n(CCN3CCCCC3)c2nc1=O	-	-	-	-
N#C/C(=C\c1ccccc1OCc1ccccc1)c1nc2ccccc2c(=O)[nH]1	-	-	-	-
CC(C)(C)c1ccc(C(=O)Nc2sc3c(c2C(=O)O)CCC3)cc1	-	-	-	89
O=C1CCCN1CCCNc1nccc(Nc2ccc(Oc3ccccc3)cc2)n1	-	-	-	39
CN(C)c1ccc(CN2CCC(C(N)=O)CC2)cc1	75.9	-	-	-
Cc1ncn(-c2ccc(Nc3ncc(C)c(Nc4ccccc4C(N)=O)n3)cc2)n1	-	-	-	88
COc1ccc(OC)c(C2CC(=O)c3c([nH]c(C(=O)OCC4CCCO4)c3C)C2)c1 (configuration not stated)	-	-	-	-
